Inconclusive results are not listed. The source made the active and inactive calls. How the source made its calls, unless noted: active means hit-call score of the fitted dose curve at least 0.9, where 1 is the maximum; inactive means score below 0.9.
Experiments:
[1] = ACEA_ER_80hr: ACEA Biosciences xCELLigence Real-Time Cell Analysis on Estrogen Receptor Agonism for Proliferation (AID 2282667; active means hit-call score of the fitted dose curve at least 0.9, where 1 is the maximum); details: T47D proliferation, impedance (xCELLigence), 80 h
How it was run: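 T47D human breast cells were seeded on electrode plates, monitored overnight, then exposed continuously to compounds in eight-point 1:4 dilutions from 100 uM (max 0.5% DMSO). Impedance-based growth was read at 80 h, fitted upward relative to DMSO.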

[2] = ATG_CRE_CIS: Attagene CIS-FACTORIAL HepG2 Assay for human cAMP Responsive Element (CRE) binding protein 3 (AID 2282926); details: HepG2 CRE cis-reporter, Attagene multiplexed mRNA; actives raise or lower the signal
How it was run: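 HepG2 cells transiently transfected with a multiplexed reporter library (CRE-driven unit among them) were dosed for 24 h. Reporter mRNA was quantified by RT-PCR, fluorescent labelling, HpaI digestion and capillary electrophoresis, with bidirectional fitting against DMSO baseline.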

[3] = molecular target: CCAAT/enhancer-binding protein beta (Homo sapiens) (UniProt P17676); assay: ATG_C_EBP_CIS: Attagene CIS-FACTORIAL HepG2 Assay for human CCAAT/Enhancer Binding Protein (C/EBP) beta (AID 2282927); details: HepG2 Attagene cis-factorial transcription factor reporter; actives raise or lower the signal
How it was run: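 Following a 24 h incubation with test chemical, transfected HepG2 cells yielded RNA whose reporter transcripts were quantified by RT-PCR and fluorescent capillary electrophoresis, with DMSO serving as baseline for bidirectional fitting.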

[4] = ATG_DR4_LXR_CIS: Attagene CIS-FACTORIAL HepG2 Assay for human Liver X Receptor (LXR), DR4 submotif (AID 2282929); details: HepG2 Attagene DR4 cis-reporter, mRNA transcription; actives raise or lower the signal
How it was run: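 Transiently transfected HepG2 liver cells; cis-regulated reporters; 24 h dosing. RT-PCR plus CE read-out of reporter mRNA. DMSO baseline, bidirectional curve fitting.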

[5] = molecular target: Aryl hydrocarbon receptor (Homo sapiens) (UniProt P35869); assay: ATG_Ahr_CIS: Attagene CIS-FACTORIAL HepG2 Assay for human Aryl Hydrocarbon Receptor (Ahr) (AID 2282930); details: HepG2 AhR cis-factorial reporter transcription; actives raise or lower the signal
How it was run: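 Values derive from bidirectional fitting against DMSO negative control. Underlying signal: cis-element reporter mRNA in transiently transfected HepG2, harvested 24 h post-dose and measured by RT-PCR plus capillary electrophoresis.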

[6] = ATG_AP_1_CIS: Attagene CIS-FACTORIAL HepG2 Assay for human Activator Protein 1 (AP-1) (AID 2282931); details: HepG2 Attagene cis-factorial AP-1 reporter mRNA; actives raise or lower the signal
How it was run: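 We transfected HepG2 cells transiently with a set of cis-regulated reporter transcription units, dosed them for 24 h, and quantified reporter mRNA via RT-PCR and capillary electrophoresis, scoring gain or loss of signal relative to DMSO.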

[7] = ATG_AP_2_CIS: Attagene CIS-FACTORIAL HepG2 Assay for human Activator Protein 2 (AP-2) (AID 2282932); details: HepG2 AP-2 cis-reporter, Attagene transcription factor profiling; actives raise or lower the signal
How it was run: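 HepG2 cells were transiently transfected with multiple cis-promoter reporter transcription units and dosed for 24 h. Reporter mRNA was measured by RT-PCR with capillary electrophoresis fluorescence; bidirectional fits relative to DMSO baseline.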

[8] = ATG_BRE_CIS: Attagene CIS-FACTORIAL HepG2 Assay for human Bone Morphogenetic Protein (BMP) Response Element (BRE) (AID 2282933); details: HepG2 BMP response element reporter, Attagene transcription factor profiling; actives raise or lower the signal
How it was run: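 A HepG2 multiplex reporter system measured inducible reporter mRNA 24 h post-dosing. Detection: RT-PCR, 6-FAM primer extension, HpaI digestion, capillary electrophoresis. Activity fitted bidirectionally relative to DMSO.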

[9] = molecular target: Retinoic acid receptor alpha (Homo sapiens) (UniProt P10276); assay: ATG_DR5_RAR_CIS: Attagene CIS-FACTORIAL HepG2 Assay for human Retinoic Acid Receptor Alpha (RARE), DR5 submotif (AID 2282934); details: HepG2 Attagene cis-factorial RARE DR5 reporter, mRNA; actives raise or lower the signal;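 on AC50: reporter responds to endogenous RAR alpha beta and gamma in HepG2 not RARA alone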
How it was run: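 Endpoint fitted in both directions relative to DMSO as negative control. It reflects DR5 cis-element reporter mRNA induction in transiently transfected HepG2 cells, measured 24 h after dosing through RT-PCR and fluorescent capillary electrophoresis.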

Measured: AC50

Sequence of Aryl hydrocarbon receptor (Homo sapiens) (P35869 whole entry, looked up): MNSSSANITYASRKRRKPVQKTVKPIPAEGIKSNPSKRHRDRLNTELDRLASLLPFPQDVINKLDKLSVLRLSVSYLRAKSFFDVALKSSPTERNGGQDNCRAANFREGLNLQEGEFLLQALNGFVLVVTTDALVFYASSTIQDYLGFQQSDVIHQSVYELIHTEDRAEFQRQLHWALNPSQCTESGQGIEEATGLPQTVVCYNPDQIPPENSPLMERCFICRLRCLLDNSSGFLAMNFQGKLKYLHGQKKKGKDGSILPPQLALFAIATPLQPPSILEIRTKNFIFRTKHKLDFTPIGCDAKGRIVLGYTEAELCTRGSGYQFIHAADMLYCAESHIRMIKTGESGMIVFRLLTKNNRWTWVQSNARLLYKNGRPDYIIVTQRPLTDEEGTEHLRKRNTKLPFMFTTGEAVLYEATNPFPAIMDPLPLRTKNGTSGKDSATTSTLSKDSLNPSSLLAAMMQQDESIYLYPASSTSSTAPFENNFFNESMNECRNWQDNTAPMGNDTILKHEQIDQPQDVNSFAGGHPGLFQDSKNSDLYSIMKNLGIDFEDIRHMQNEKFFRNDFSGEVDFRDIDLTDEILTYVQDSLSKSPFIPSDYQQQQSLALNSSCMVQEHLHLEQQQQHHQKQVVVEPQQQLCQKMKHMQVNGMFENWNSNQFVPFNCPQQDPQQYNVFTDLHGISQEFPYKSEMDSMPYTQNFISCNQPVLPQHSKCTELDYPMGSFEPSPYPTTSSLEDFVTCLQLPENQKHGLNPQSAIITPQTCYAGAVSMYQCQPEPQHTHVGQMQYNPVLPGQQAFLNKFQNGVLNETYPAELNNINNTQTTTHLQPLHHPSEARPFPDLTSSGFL
Sequence of CCAAT/enhancer-binding protein beta (Homo sapiens) (P17676 whole entry, looked up): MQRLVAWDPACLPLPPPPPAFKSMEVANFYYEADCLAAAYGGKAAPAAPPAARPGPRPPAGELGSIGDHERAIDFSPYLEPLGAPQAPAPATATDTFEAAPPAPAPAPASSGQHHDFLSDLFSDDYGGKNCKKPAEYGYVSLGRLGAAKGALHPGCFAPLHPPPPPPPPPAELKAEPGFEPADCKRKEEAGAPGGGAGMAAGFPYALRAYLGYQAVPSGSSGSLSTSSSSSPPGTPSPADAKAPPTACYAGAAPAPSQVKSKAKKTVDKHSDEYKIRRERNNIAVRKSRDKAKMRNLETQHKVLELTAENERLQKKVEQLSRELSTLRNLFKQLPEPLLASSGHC
Sequence of Retinoic acid receptor alpha (Homo sapiens) (P10276 whole entry, looked up): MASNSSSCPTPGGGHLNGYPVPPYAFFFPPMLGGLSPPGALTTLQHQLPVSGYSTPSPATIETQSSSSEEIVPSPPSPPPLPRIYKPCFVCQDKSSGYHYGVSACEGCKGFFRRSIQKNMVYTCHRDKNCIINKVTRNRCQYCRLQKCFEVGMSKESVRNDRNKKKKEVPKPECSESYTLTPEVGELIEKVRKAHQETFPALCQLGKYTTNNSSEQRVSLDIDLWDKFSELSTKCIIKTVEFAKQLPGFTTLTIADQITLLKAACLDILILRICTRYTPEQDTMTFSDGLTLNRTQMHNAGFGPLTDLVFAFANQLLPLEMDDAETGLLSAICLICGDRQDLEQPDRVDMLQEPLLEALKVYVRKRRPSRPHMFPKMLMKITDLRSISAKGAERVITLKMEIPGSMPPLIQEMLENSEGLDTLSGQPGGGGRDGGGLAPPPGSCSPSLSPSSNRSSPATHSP

Nc1ccc(Oc2cccc(Oc3ccc(N)cc3)c2)cc1
active: [2] 145 µM | [4] 25.4 µM
inactive: all other assays above

COC(=O)C1CCC(C(=O)OC)CC1 (stereo not drawn)
inactive: all assays above

N=C(N)C(F)(F)C(F)(F)C(F)(F)C(F)(F)C(F)(F)C(F)(F)C(F)(F)F
active: [3] 111 µM | [4] 211 µM | [6] 150 µM
inactive: all other assays above

O=C(O)C(F)(F)C(F)(F)C(F)(F)C(F)(F)C(F)(F)C(F)(F)C(F)(F)C(F)(F)C(F)(F)C(F)(F)C(F)(F)C(F)(F)F
not listed: [5]
inactive: all other assays above

FC(F)(F)C(F)(F)C(F)(F)C(F)(F)C(F)(F)C(F)(F)CC1CO1 (stereo not drawn)
not listed: [5]
inactive: all other assays above

c1ccc(-c2ccccc2-c2ccccc2)cc1
active: [1] 0.534 µM | [4] 27.7 µM | [6] 58.7 µM
inactive: all other assays above

C#C[C@]1(O)CC[C@H]2[C@@H]3CCc4cc(OC)ccc4[C@H]3CC[C@@]21C
active: [1] 0.0054 µM
inactive: all other assays above

CCCCNc1ccccc1
not listed: [5]
inactive: all other assays above

c1ccc(B(c2ccccc2)c2ccccc2)cc1
active: [1] 7.09 µM | [4] 34.2 µM | [5] 32.8 µM
inactive: all other assays above

CCCCOc1ccc(N)cc1
inactive: all assays above

FC(F)(F)C(F)(F)C(F)(F)C(F)(F)C(F)(F)C(F)(F)C(F)(F)Br
inactive: all assays above

O=C(O)C(F)(OC(F)(F)C(F)(OC(F)(F)C(F)(OC(F)(F)C(F)(F)C(F)(F)F)C(F)(F)F)C(F)(F)F)C(F)(F)F (stereo not drawn)
not listed: [5]
inactive: all other assays above

C=CC/C=C/C/C=C/C/C=C/C
inactive: all assays above

CC(=O)Nc1ccc(N=Nc2cc(C)ccc2O)cc1
active: [5] 17.7 µM
inactive: all other assays above

O=C(O)C(F)(F)C(F)(F)C(F)(F)C(F)(F)F
inactive: all assays above

CCCCCCOC(=O)c1ccccc1O
inactive: all assays above

COC(OC(C)=O)c1ccccc1 (stereo not drawn)
inactive: all assays above

CCC(=O)OCCc1ccccc1
inactive: all assays above

CCO[Si](CCC(F)(F)C(F)(F)C(F)(F)C(F)(F)C(F)(F)C(F)(F)F)(OCC)OCC
not listed: [5]
inactive: all other assays above

CCCCCCS
not listed: [5]
inactive: all other assays above

CCCCCCCOC(=O)c1ccccc1C(=O)OCCCCCCC
not listed: [5]
inactive: all other assays above

CCCCCCCCC(F)(F)C(F)(F)C(F)(F)C(F)(F)C(F)(F)C(F)(F)F
inactive: all assays above

C=CC(=O)OCC(F)(F)C(F)(F)C(F)(F)C(F)(F)C(F)(F)C(F)(F)C(F)(F)F
active: [9] 12.1 µM
inactive: all other assays above

OCCCC(F)(F)C(F)(F)C(F)(F)F
inactive: all assays above

O=C(C=Cc1ccccc1)OCC=Cc1ccccc1
active: [4] 24.3 µM
inactive: all other assays above
